JMJD2A Tudor inh – JMJD2A Tudor domain (human) inhibition. O75164. AlphaScreen JMJD2A-Tudor / H3K4me3 peptide binding. Potency, µM (titrated, usually from 114 µM), for the others: at the highest dose activity change, negative = inhibition, hits mostly inhibitors. hit rate 4.4% among 390,000. AID 504339; note: potency is the fitted concentration of half-maximal effect; % is set by controls: 0 for no effect and ±100 for the full control effect; nearly all actives have a fitted effect of over 50% in size
Six1-Eya2 blk – Six1/Eya2 interaction inhibition; AlphaScreen GST-Six1/His-Eya2 binding, biochemical; hits give low values; Q15475+O00167; activity change, % (test concentration not listed); hit rate 0.56% among 360,000; in the data active = activity change below about -65%; inconclusive = mostly about -30% to -63%; note: % is set by controls: 0 for no effect and ±100 for the full control effect
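Six1/Eya2 binding was read as AlphaScreen signal after compounds were pinned into GST-Six1 plus His-tagged Eya2 (5X stock 250/500 nM) in pH 8.0 Tris/NaCl/TCEP buffer, beads added, then incubated 1 h, 37 C, dark.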
BAZ2B inh – inhibitors of human BAZ2B bromodomain; Q9UIF8; AlphaScreen BAZ2B-H3K14Ac peptide displacement; Potency, µM (highest dose often 114 µM), for inactives: at the highest dose activity change, negative = inhibition, actives largely listed as inhibitors; hit rate 4.4% among 360,000; AID 504333; note: potency is the fitted concentration of half-maximal effect; % is set by controls: 0 for no effect and ±100 for the full control effect; nearly all actives have a fitted effect of over 60% in size
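AlphaScreen luminescence quantifies BAZ2B engagement of H3K14Ac peptide; the protein and biotinylated peptide are both at 50 nM final, buffer PBS pH 7.4 with 0.01% Tween-20, all steps at room temperature.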
HP1b binding inh – HP1-beta chromodomain-methylated histone interaction inhibition; hit rate 0.56% among 390,000; P83916; AlphaScreen HP1-beta / biotin-H3K9me3 peptide binding; Potency, µM (highest dose often 114 µM), without a hit: at the top dose activity change, negative = inhibition, actives largely listed as inhibitors; note: potency is the fitted concentration of half-maximal effect; nearly all actives have a fitted effect of over 70% in size
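Compound inhibition of the preformed complex between 50 nM HP1-beta and 50 nM biotinylated H3K9me3 peptide was read by AlphaScreen. Buffer was PBS pH 7.4 with 0.01% Tween-20. Incubations ran 30 min at room temperature, with 10 ug/mL donor/acceptor beads.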
G9a block – G9a (human) methyltransferase inhibition. hit rate 8.8% among 350,000. Potency, µM (doses to about 102 µM), inactives show at the highest dose activity, negative = inhibition, usual class: inhibitors. G9a H3K9 monomethylation, AlphaScreen, 2 h; note: potency is the fitted concentration of half-maximal effect; % is set by controls: 0 for no effect and ±100 for the full control effect; nearly all actives have a fitted effect of over 75% in size
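Methyltransferase reactions run at room temperature for 2 h (20 nM enzyme, 500 nM biotin-H3K9 peptide, 20 uM SAM) after a 15 min compound preincubation; product detected by AlphaScreen beads and anti-H3K9me1 antibody.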
CtBP-E1A inh – inhibitors of CtBP/E1A interaction; AlphaScreen GST-E1A/His-CtBP binding, 1536-well; hits give low values; activity change, % (concentration not given with the values); hit rate 0.49% among 340,000; AID 651724; in the data active = activity change below about -65%; inconclusive = mostly about -30% to -63%; note: % is set by controls: 0 for no effect and ±100 for the full control effect
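Homogeneous bead-based format: GST-tagged E1A captured on glutathione donor beads, His-tagged CtBP on nickel acceptor beads; compounds precede bead addition by 2 h at 37 °C.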
Numbers without * were called inactive; [ ] = dose if it differs, or a comment. Most compounds without a hit are left out; they make up all but 10% or so of the library. Unless noted, calls come from the whole dose curve; as a rule, active = well fitted inhibition curve with a large enough effect; inconclusive = small, poorly fitted or top-dose-only effect; inactive = no such curve, though single readings can be large or run the other way.

How did COc1ccc(OCC(O)Cn2c(N3CCCCC3)nc3c2c(=O)n(C)c(=O)n3C)cc1 (stereo not drawn) do in these assays?
JMJD2A Tudor inh: -11.0%; Six1-Eya2 blk: -9.2; BAZ2B inh: 6.5%; HP1b binding inh: 25.3%; CtBP-E1A inh: -21.9

What do the screens show for `COc1ccc([N+](=O)[O-])cc1NCc1ccccc1`?
JMJD2A Tudor inh: 41.8%[57.1 µM]; Six1-Eya2 blk: 28.9; BAZ2B inh: 22.1%; HP1b binding inh: 123.0%; G9a block: 97.4%[59 µM]; CtBP-E1A inh: 14.6

How did CCOC(=O)c1c(NC(=O)c2cc(=O)c3cc(Cl)ccc3o2)sc(C)c1C do in these assays?
JMJD2A Tudor inh: 7.3%; BAZ2B inh: 1.8%; HP1b binding inh: 57.4%; G9a block: 0.3%[59 µM]

What do the screens show for `Nc1cc(N)nc(SCC(=O)NC2CCCCCCC2)n1`?
JMJD2A Tudor inh: -14.5%; Six1-Eya2 blk: 5.3; BAZ2B inh: 6.2%; HP1b binding inh: 9.8%; G9a block: 9.4%; CtBP-E1A inh: 2.2

Results for CCOC(=O)c1ccc(Nc2ncccc2[N+](=O)[O-])cc1 ?
JMJD2A Tudor inh: inconclusive; Six1-Eya2 blk: -29.9; BAZ2B inh: 7.94µM*; HP1b binding inh: inconclusive; CtBP-E1A inh: -21.3

Results for COc1ccc(S(=O)(=O)c2c(O)c3ccc(C(=O)Nc4ccccc4F)cc3[nH]c2=O)cc1 ?
JMJD2A Tudor inh: -16.9%; Six1-Eya2 blk: inconclusive; BAZ2B inh: -19.4%; HP1b binding inh: 38.4%; G9a block: -42.5%[59 µM]; CtBP-E1A inh: -24.3

How did COc1ccccc1NC(=O)C1=C(C)Nc2nc(SCc3ccccc3)nn2C1c1cccnc1 (stereo not drawn) do in these assays?
JMJD2A Tudor inh: -18.8%; BAZ2B inh: 79.4µM*; HP1b binding inh: 14.8%; G9a block: 1.0%[59 µM]

What do the screens show for `C#CCOCCOCCOCCNc1nc(N2CCN(C(=O)CCCCCCCCCCNC(=O)Cn3cc(C[C@@H](C)O)nn3)CC2)nc(N2CCN(C(=O)CCCCCCCCCCNC(=O)Cn3cc(C[C@@H](C)O)nn3)CC2)n1`?
JMJD2A Tudor inh: -14.3%; Six1-Eya2 blk: -4.9; BAZ2B inh: -20.2%; HP1b binding inh: 36.1%; G9a block: 1.7%[2.33 µM]; CtBP-E1A inh: 8.3

What do the screens show for `C/C(=N\NC(=O)c1cc(O)cc(O)c1)c1ccc(NC(=O)Cc2ccccc2)cc1`?
JMJD2A Tudor inh: 14.1µM*; Six1-Eya2 blk: -88.9*; BAZ2B inh: 8.91µM*; HP1b binding inh: 31.6µM*; G9a block: 8.91µM*; CtBP-E1A inh: -89.0*

How did N#C/C(=C\c1ccc(O)c(O)c1)C(=O)Nc1ccccc1 do in these assays?
JMJD2A Tudor inh: inconclusive; Six1-Eya2 blk: -2.7; BAZ2B inh: 12.6µM*; HP1b binding inh: inconclusive; G9a block: 7.08µM*; CtBP-E1A inh: -7.0

How did CCn1c(SCc2nc3ccccc3[nH]2)nnc1-c1ccccc1OC do in these assays?
JMJD2A Tudor inh: -7.8%; Six1-Eya2 blk: 5.8; BAZ2B inh: -7.0%; HP1b binding inh: 29.0%; G9a block: -7.1%; CtBP-E1A inh: -0.6

What do the screens show for `O=C(O)c1cccnc1Nc1cccc(C(F)(F)F)c1`?
JMJD2A Tudor inh: 5.8%; Six1-Eya2 blk: -1.0; BAZ2B inh: 79.4µM*; HP1b binding inh: 20.6%; G9a block: 11.3%[59 µM]; CtBP-E1A inh: 2.0

What do the screens show for `COc1cccc(NC(=S)Nc2cccnc2)c1`?
JMJD2A Tudor inh: -10.9%; Six1-Eya2 blk: -3.1; BAZ2B inh: -1.1%; HP1b binding inh: 7.2%; G9a block: -16.9%[59 µM]; CtBP-E1A inh: 9.1

How did CCn1c(CSc2nc3ccccc3[nH]2)nc2cc(C(=O)O)ccc21 do in these assays?
JMJD2A Tudor inh: inconclusive; Six1-Eya2 blk: 0.6; BAZ2B inh: inconclusive; HP1b binding inh: 4.6%; G9a block: -44.9%[12.7 µM]; CtBP-E1A inh: -16.4

Results for CCc1nnc(NS(=O)(=O)c2ccc(NC(=O)/C=C/c3ccc(OC)cc3OC)cc2)s1 ?
JMJD2A Tudor inh: inconclusive; Six1-Eya2 blk: inconclusive; BAZ2B inh: 56.2µM*; HP1b binding inh: -3.2%; G9a block: 14.8%[59 µM]; CtBP-E1A inh: inconclusive

What do the screens show for `COC(=O)c1ccc(NC(=O)c2cc3cc4ccc(OC)c(Cl)c4nc3s2)cc1`?
JMJD2A Tudor inh: -18.2%; BAZ2B inh: -19.0%; HP1b binding inh: 18.2%[57 µM]; G9a block: 4.6%[59 µM]

How did O=C(CNS(=O)(=O)c1ccc2ccccc2c1)OCc1nnc(-c2ccccc2)o1 do in these assays?
JMJD2A Tudor inh: -9.9%; Six1-Eya2 blk: -22.4; BAZ2B inh: -2.4%; HP1b binding inh: 21.0%; G9a block: 22.4µM*; CtBP-E1A inh: -0.2

How did O=C(OCC(=O)N1N=C(c2ccc(Cl)cc2)CC1c1ccco1)c1cccnc1 (stereo not drawn) do in these assays?
JMJD2A Tudor inh: 35.5µM*; Six1-Eya2 blk: -19.6; HP1b binding inh: inconclusive

Results for Cc1noc(NS(=O)(=O)c2ccc(N/C=C\C(=O)c3ccccc3)cc2)c1C ?
JMJD2A Tudor inh: 2.3%[11.4 µM]; Six1-Eya2 blk: -12.5; BAZ2B inh: -34.5%; HP1b binding inh: -17.2%; G9a block: 50.1µM*

How did Cc1ccccc1-n1nnnc1SCC(=O)Nc1ccc(N2CCN(C)CC2)cc1 do in these assays?
JMJD2A Tudor inh: inconclusive; Six1-Eya2 blk: 4.0; BAZ2B inh: -32.2%[57.1 µM]; HP1b binding inh: 38.4%; G9a block: 50.1µM*; CtBP-E1A inh: 22.3

How did N#Cc1ccc2c(c1)C[C@]1(c3ccsc3)Oc3c(c(=O)oc4ccccc34)C2O1 do in these assays?
BAZ2B inh: 12.6µM*; G9a block: 6.5%[2.33 µM]

Results for c1ccc(CN2CCC(Nc3nc(-c4cccs4)nc4ccccc34)CC2)cc1 ?
JMJD2A Tudor inh: inconclusive; Six1-Eya2 blk: -15.1; BAZ2B inh: inconclusive; HP1b binding inh: 3.1%; G9a block: 35.5µM*

What do the screens show for `Nc1nc2c(ncn2-c2ccccc2)c(=O)[nH]1`?
JMJD2A Tudor inh: 0.0%; Six1-Eya2 blk: inconclusive; HP1b binding inh: 29.4%; CtBP-E1A inh: -73.3*

What do the screens show for `O=C(Cn1c(=O)c(C(F)(F)F)nc2ccccc21)Nc1ccc(Br)cc1F`?
JMJD2A Tudor inh: -16.2%; BAZ2B inh: 0.3%; HP1b binding inh: -6.4%; G9a block: 3.1%[59 µM]

Results for CC(=O)c1ccc(NC(=O)CSc2ccsc2[N+](=O)[O-])cc1 ?
JMJD2A Tudor inh: inconclusive; Six1-Eya2 blk: 0.5; BAZ2B inh: 35.5µM*; HP1b binding inh: -3.2%; G9a block: 50.1µM*

How did COc1cc(OC)c2c(C)c(CC(=O)N3CCCCC3)c(=O)oc2c1 do in these assays?
JMJD2A Tudor inh: -11.5%; BAZ2B inh: -1.4%; HP1b binding inh: 15.4%; G9a block: 2.3%[59 µM]

Bioassay records (PubChem)
